Experiments:
ETS1 [1] = target: T1, ETS1 (UniProt P14921); assay: ETS1 binding intensity (PBM fluorescence), ETS1 alone (arbitrary fluorescence units); higher = stronger binding; details: ETS1 concentration 1 nM; RUNX1 concentration 0 nM
T1 sequence: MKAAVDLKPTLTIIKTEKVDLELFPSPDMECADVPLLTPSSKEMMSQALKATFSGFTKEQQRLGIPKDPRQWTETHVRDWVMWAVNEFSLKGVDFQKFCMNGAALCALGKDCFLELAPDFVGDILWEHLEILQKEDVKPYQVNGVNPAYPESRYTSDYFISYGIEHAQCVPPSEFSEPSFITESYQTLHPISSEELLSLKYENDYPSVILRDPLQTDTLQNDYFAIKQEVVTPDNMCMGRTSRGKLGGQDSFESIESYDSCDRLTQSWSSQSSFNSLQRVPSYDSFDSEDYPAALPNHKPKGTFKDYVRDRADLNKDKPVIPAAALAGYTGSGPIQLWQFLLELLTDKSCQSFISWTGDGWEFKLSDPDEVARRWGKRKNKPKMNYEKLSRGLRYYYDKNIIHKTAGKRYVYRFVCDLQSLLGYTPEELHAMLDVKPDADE

RUNX1 [2] = target: RUNX1 (UniProt Q01196); assay: RUNX1 binding intensity (PBM fluorescence), RUNX1 alone (arbitrary fluorescence units); higher = stronger binding; details: RUNX1 concentration 2 nM; ETS1 concentration 0 nM
Procedure: (§1)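 Cooperative gcPBM on 36-bp genomic probes with neighbouring ETS1 and RUNX1 sites. Recombinant human RUNX1 (2 nM) was incubated alone or with ETS1 (25 nM) and detected with anti-RUNX1 antibody plus Alexa488 secondary. Values are medians over 4 replicate spots; the RUNX1+ETS1 data were normalised to the RUNX1-only data. The probes sit in constant array flanks that are not printed.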

ETS1 [3] = target: T1, ETS1; assay: ETS1 binding intensity (PBM fluorescence) in presence of RUNX1, normalised to ETS1-only experiment (arbitrary fluorescence units); higher = stronger binding; details: ETS1 concentration 1 nM; RUNX1 concentration 25 nM
RUNX1 [4] = target: RUNX1 (UniProt Q01196); assay: RUNX1 binding intensity (PBM fluorescence) in presence of ETS1, normalised to RUNX1-only experiment (arbitrary fluorescence units); higher = stronger binding; details: RUNX1 concentration 2 nM; ETS1 concentration 25 nM
Procedure: as §1
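For RUNX1 binding intensity (PBM fluorescence) in presence of ETS1, normalised to RUNX1-only experiment in this document: Full-length recombinant human ETS1 or RUNX1 bound to double-stranded 36-bp genomic probes on microarrays, detected by protein-specific primary antibody and Alexa488 secondary, spot fluorescence as median of four replicate spots.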
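For RUNX1 binding intensity (PBM fluorescence), RUNX1 alone in this document: Full-length recombinant human RUNX1 bound to double-stranded 36-bp genomic probes on a high-density microarray, scored as Alexa488 fluorescence per spot via anti-RUNX1 antibody, median of four replicate spots.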

RUNX1, sequence (Q01196 whole entry): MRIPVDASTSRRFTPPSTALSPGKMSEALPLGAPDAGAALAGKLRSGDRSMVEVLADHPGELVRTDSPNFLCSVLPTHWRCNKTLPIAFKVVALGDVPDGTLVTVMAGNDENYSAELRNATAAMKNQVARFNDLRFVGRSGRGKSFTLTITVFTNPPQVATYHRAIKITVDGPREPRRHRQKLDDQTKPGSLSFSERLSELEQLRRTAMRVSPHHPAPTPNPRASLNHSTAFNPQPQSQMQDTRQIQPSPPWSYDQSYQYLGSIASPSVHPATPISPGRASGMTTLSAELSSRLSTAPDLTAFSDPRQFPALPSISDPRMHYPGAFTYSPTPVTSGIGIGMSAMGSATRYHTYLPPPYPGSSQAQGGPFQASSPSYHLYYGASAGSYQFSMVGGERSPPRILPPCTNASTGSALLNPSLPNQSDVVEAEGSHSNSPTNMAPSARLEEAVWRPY

Sequence | ETS1 binding intensity (ETS1 [1]) | RUNX1 binding intensity (RUNX1 [2]) | ETS1 binding intensity (ETS1 [3]) | RUNX1 binding intensity (RUNX1 [4])
CAGCGGAAGAAAGACCTGCCACCTCCACCACAAAGA | 440 | 1000 | 471 | 925
CAGACAGGAGGCGGATGTGGGTGGCGCAGAATGAGC | 1820 | 688 | 2250 | 1920
CCTTCCTTCCGGGGTCGGCCCCGCCCGCAAGCGCCG | 441 | 1180 | 467 | 3960
AGGTTGAAAGCACTTCCGCTGCGGCCCCCGTAGGAA | 3040 | 833 | 3460 | 1520
TGTTGTAGGGGAAGTGGTGTGTGGTATTCCTGGGGA | 797 | 811 | 1690 | 1070
AAACTACTTTCCTTCCTACCAAAACCACACTAAAGA | 620 | 2140 | 844 | 1920
TCCTGTAGTTTCCGGCTGAAGTGGTAAGGTTTTTGA | 845 | 925 | 852 | 1750
GCCACTATTTCCTGCCTTCTGCGGCTGAGAGTCCCA | 981 | 1220 | 997 | 3520
ACCCACTTCCTGTTAGAGCATCTTTGCAACCACAGG | 2010 | 933 | 3230 | 3000
CTGCCCACCGGAAACGATGGCGCGAGGCCGCAGAGC | 6160 | 728 | 7790 | 1660
CCCCTCAGCTTCCGGGTGCTGCGGCCGCGGCCGAGA | 646 | 827 | 999 | 1980

Source: the supplement of paper PMC10681739
